Screening results as filed in PubChem.
This is a sample that favours compounds with a hit; in the whole collection about 2.9% have one here.
DRV1 agonist = GPR32 (DRV1) agonism, beta-arrestin recruitment. activation, % at 76.9 µM. actives 2.5% (n = 48,000). CHO-K1 GPR32 beta-arrestin PathHunter luminescence, 90 min; zero percent set by DMSO-only wells. O75388. AID 1346428;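 active means activation of at least 60% and not above a set upper limit, about 1 call in 100 departs from these limits; inconclusive means activation of 40% to 60%, or above that upper limit; inactive means activation under 40%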
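PathHunter enzyme-fragment complementation, CHO-K1 GPR32 stable line; 2,500 cells/well, overnight attach; cpd 90 min 37 °C 5% CO2; detection reagent 1 h RT; chemiluminescence. DMSO = EC0.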
PTAP-TSG101 blk = inhibitors of HIV-1 PTAP binding to human TSG101, validation | Q99816 | Fluorescence polarization, FITC-PTAP peptide/Tsg101, 20 min | Potency, µM (series often up to 115 µM), most hits filed as inhibitors | 44,000 tested, under 10 active
Target sequence (Q99816 whole entry, looked up): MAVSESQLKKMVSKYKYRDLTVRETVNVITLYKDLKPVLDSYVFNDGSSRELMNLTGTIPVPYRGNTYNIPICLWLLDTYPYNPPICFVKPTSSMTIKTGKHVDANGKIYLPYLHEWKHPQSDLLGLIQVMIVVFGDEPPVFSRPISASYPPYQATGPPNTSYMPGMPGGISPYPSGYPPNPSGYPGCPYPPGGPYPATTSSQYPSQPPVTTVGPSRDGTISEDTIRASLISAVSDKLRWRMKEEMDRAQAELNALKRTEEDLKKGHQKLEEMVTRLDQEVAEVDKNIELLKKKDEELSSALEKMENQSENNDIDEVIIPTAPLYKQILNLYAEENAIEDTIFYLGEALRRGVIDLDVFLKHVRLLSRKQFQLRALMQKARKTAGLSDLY
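The Tsg101 binding domain, at 10 uM final, is mixed with compound and a FITC peptide bearing the PTAP motif (50 nM final). After 20 min at r.t., polarization is measured; actives defined by CRC class, efficacy cut-off 60% inhibition.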
GALC G270D up = enhancers of human galactocerebrosidase G270D mutant activity in cells; P54803; 145M-Twi-hGALC-G270D cells (Twitcher mouse brain line with human GALC G270D), HMU-beta-Gal fluorescence, 48 h; Potency, µM (series often up to 57.5 µM), usual class: activators; actives 0.1% (n = 45,000); further: nearly all actives have a fitted effect of over 65% in size
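Brain-derived Twitcher mouse 145M-Twi cells stably expressing human GALC-G270D or wild-type GALC, treated live, then residual GALC activity read by fluorescence of HMU-b-Gal substrate (0.1 mM final) in citrate-phosphate buffer pH 5.2 with sodium taurocholate. Signal increase indicates enhancement.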
B2AR arrestin ag = beta-arrestin recruitment by human beta2-adrenergic receptor ligands; P07550; HTLA Tango cells, beta-arrestin recruitment, luciferase luminescence, 18 h; Potency, µM (doses to about 46.1 µM), usual class: activators; 44,000 tested, under 10 active
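Tango cells (recombinant beta2-AR, beta-arrestin, tTA-driven luciferase), 1500/well in DMEM 1% FBS, treated 18 h at 37 °C with compounds up to 46 µM; luciferin mix added, luminescence read after 15 min; %activity curves fitted and curve-classed.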
Numbers stand for hits; – = inactive; ? = inconclusive; · = no result given; ! = repeats disagree. Unless noted, the call rests on the fitted dose curve; in most records, active means well fitted curve in the direction sought with a large enough effect; inconclusive means small, poorly fitted or top-dose-only effect, or another doubt; inactive means no such curve, though single readings can be large; an effect the other way counts as inactive or inconclusive.

SMILES	DRV1 agonist	PTAP-TSG101 blk	GALC G270D up	B2AR arrestin ag
CSc1nn(Cc2cccc(Cl)c2)c(N(C(C)=O)C(C)=O)c1S(=O)(=O)c1ccccc1	76	–	–	–
Cc1cc2[nH]c(=O)c(=O)[nH]c2cc1S(=O)(=O)N1CCN(c2cccc(C)c2C)CC1	–	–	–	–
Fc1ccc(C(c2ccc(F)cc2)N2CCNCC2)cc1	–	·	–	·
O=S(=O)(NCCc1csc(-c2ccc(F)cc2)n1)c1ccc(Cl)cc1	64	–	–	–
CCOc1ccc(-c2nc3c(c(SCC(=O)N4CCCCC4)n2)Cc2cccc(OC)c2O3)cc1	–	–	–	–
CCN(c1ccccc1)S(=O)(=O)c1ccc2[nH]cc(C(=O)NC3CCCCC3)c(=O)c2c1	–	–	–	–
COc1cccc(CNC(=O)Cn2c(=O)oc3cc(S(=O)(=O)N4CCCCCC4)ccc32)c1	76	–	–	–
Cc1nc(-c2cccc(F)c2)sc1CCNC(=O)c1ccc(F)c(F)c1	62.6	–	–	–
O=C(COc1ccccc1)Nc1nnc(SCc2cc(=O)c3ccccc3[nH]2)s1	?	–	–	–
CCCCCC=CCC=CCCCCCCCC(=O)OCC	63.3	·	–	·
Cc1ccc(S(=O)(=O)c2cn(Cc3ccccc3)c3cc(N4CCOCC4)c(F)cc3c2=O)cc1	–	–	–	–
CCN(CC)CCCNC(=O)c1ccc(-c2nc(CN3CCc4ccccc43)c(C)o2)cc1	95.3	–	–	–
O=C1CCSc2ccc(S(=O)(=O)Nc3cccc(C(F)(F)F)c3)cc2N1	109.1	–	–	–
CCc1cccc(C)c1NC(=O)CSc1nnc(N)s1	94	–	–	–
c1ccc2c(c1)CCc1ccccc1N2	118.8	·	–	·
CCOc1ccc(NC(=O)c2sc3ccccc3c2Cl)cc1	70	–	·	–
Cc1ccc(S(=O)(=O)NCCc2csc(-c3ccc(Cl)cc3)n2)cc1	?	–	–	–
Cc1[nH]c2ccccc2c1C1(O)C(=O)N(Cc2ccccc2Cl)c2ccccc21 (centres undefined)	105	–	–	–
O=C1c2ccccc2CCc2ccccc21	–	·	–	·
Cc1c(C(=O)Nc2cccc(C(F)(F)F)c2)sc2nc3n(c(=O)c12)CCCC3	–	–	–	–
O=C(CCC1CCN(Cc2ccccc2)CC1)c1ccc2c(c1)NCCCC2	81	·	–	·
Cc1cccc(N(C)S(=O)(=O)c2nnc(NC(=O)c3cccs3)s2)c1	73	–	–	–
Cc1ccc(S(=O)(=O)NCCc2csc(-c3cccc(F)c3)n2)cc1	80	–	–	–
O=C(Cn1ncc2c(Cl)cccc21)NCc1cccc(Cl)c1	–	–	–	–
CC(C)c1nnc(NC(=O)c2nc(SCc3ccc(F)cc3)ncc2Cl)s1	109	–	–	–
SMILES	DRV1 agonist	PTAP-TSG101 blk	GALC G270D up	B2AR arrestin ag
O=S(=O)(NCCc1csc(-c2cccc(F)c2)n1)c1cc(F)ccc1F	–	–	–	–
CCOC(=O)c1cccc(NC(=O)CN2C(=O)c3ccccc3Sc3ncccc32)c1	72.0	–	–	–
Cc1cccc(N2CCN(CCNC(=O)C3COc4ccccc4C3)CC2)c1C (centres undefined)	–	–	–	–
Cc1ccc2nc3c(cc(C(=O)NCC4CCCO4)c(=N)n3C(C)C)c(=O)n2c1 (centres undefined)	–	–	–	–
CC(C)(C)c1cc(C=O)cc(C(C)(C)C)c1O	–	·	–	·
O=C(CCCn1c(=O)c2sccc2n(Cc2ccc(Cl)cc2)c1=O)NCc1ccc2c(c1)OCO2	–	–	–	–
O=c1cc[nH]c(=S)[nH]1	67.7	·	–	·
CCOC(=O)N1CCc2c(sc(NCc3cc(OC)ccc3OC)c2C(=O)Nc2cc(OC)ccc2OC)C1	–	–	–	–
Cc1ccc(-n2ncc3c(Nc4cccc(C(F)(F)F)c4)ncnc32)cc1C	93.7	–	–	–
CCC(=O)N1CCc2cc(S(=O)(=O)NCCC(=O)Nc3ccc(CC)cc3)ccc21	–	–	–	–
